# HCV inh: qHTS Assay for Inhibitors of Hepatitis C Virus (HCV) | Huh7.5.1 HCVcc-Cre infection, luciferase reporter, 44 h | Potency, µM (titrated, usually from 41.8 µM), for the others: at the top dose activity change, negative = inhibition, actives largely listed as inhibitors | 340,000 compounds, 3.4% hits | AID 651820, 2012; also: potency is read from the fitted curve at half-maximal effect; % is scaled to controls: 0 for no effect and ±100 for the full control effect
#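 Seed cells (1,000/well) for 4 h; treat with compound and infect with HCVcc-Cre, moi about 0.5. Incubate 44 h, then detect luciferase activity.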
# Pf growth 48h: Primary qHTS for delayed death inhibitors of the malarial parasite plastid, 48 hour incubation; 310,000 compounds, 5.9% hits; P. falciparum luciferase growth in erythrocytes, 48 h; Potency, µM (highest dose often 28.7 µM), for inactives: at the highest dose activity change, negative = inhibition, actives largely listed as inhibitors; AID 504832, 2011; also: potency is read from the fitted curve at half-maximal effect; % is scaled to controls: 0 for no effect and ±100 for the full control effect
#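 Cell-based growth assay: transgenic P. falciparum expressing firefly luciferase, cultured in red cells within RPMI 1640 containing 0.5% w/v Albumax, 24 mM bicarbonate and gentamycin. A drop in luciferase activity indicates inhibition.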
# Sm TGR block: qHTS Assay for the Inhibitors of Schistosoma Mansoni Peroxiredoxins; Schistosoma mansoni thioredoxin glutathione reductase (TGR), Q962Y6; purified TGR, DTNB reduction, TNB absorbance 405 nm; Potency, µM (highest dose often 114 µM), for the others: at the top dose activity change, negative = inhibition, actives largely listed as inhibitors; 360,000 compounds, 3% hits; also: potency is read from the fitted curve at half-maximal effect; % is scaled to controls: 0 for no effect and ±100 for the full control effect; nearly all actives have a fitted effect of over 60% in size
#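 TGR 20 nM + NADPH 100 uM (dispensed conc.), cpd preinc 15 min RT; start with NADPH (500 uM addition) then DTNB (15 mM addition). Kinetic TNB absorbance, 405 nm filter. Four-parameter Hill fit across titration.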
# SARS PLP yeast: qHTS of Yeast-based Assay for SARS-CoV PLP | S. cerevisiae expressing SARS-CoV PLpro, growth rescue | Potency, µM (doses to about 32.9 µM), without a hit: at the highest dose activity, positive = growth rescue, usual class: activators | 330,000 compounds, 0.19% hits | AID 485353, 2010; calls by dose curve; also: potency is read from the fitted curve at half-maximal effect; 0% is about no effect; nearly all actives have a fitted effect of over 55% in size
# Pf growth 96h: Primary qHTS for delayed death inhibitors of the malarial parasite plastid, 96 hour incubation. P. falciparum luciferase reporter growth, 96 h. Potency, µM (doses to about 28.7 µM), for inactives: at the top dose activity change, negative = inhibition, hits mostly inhibitors. 320,000 compounds, 6.9% hits; also: potency is read from the fitted curve at half-maximal effect; % is scaled to controls: 0 for no effect and ±100 for the full control effect
#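 Two parasite generations (96 h, 37 C, 5% CO2) of compound exposure in infected erythrocytes (0.05% parasitemia, 2% hematocrit). Luciferase-reporter P. falciparum; decreased luminescence indicates inhibited growth, aimed at apicoplast-acting delayed death.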
# HCMV antiviral: qHTS Assay for inhibitors of the human cytomegalovirus (HCMV) | activity change, negative = inhibition, % at 57.5 µM | 410,000 compounds, 4.5% hits | HFF cells, HCMV-luciferase reporter, 72 h; hits give low values; in the data active = activity change below about -60%; inconclusive = no clear call, values can overlap the other calls; inactive = above about -39%; also: % is scaled to controls: 0 for no effect and ±100 for the full control effect
#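 Inhibition of viral replication was scored as loss of reporter luminescence in HFFs infected with HCMV-luciferase (MOI 1 PFU/cell) for 72 h; compounds tested at 2 doses, normalized to buffer and Salinomycin controls.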
# * marks the source's active call; other numbers are inactive results; ? = inconclusive; nt = not tested or not shown; [ ] = remark or other dose. Hits are enriched below; roughly 15% of the tested compounds scored in any of these assays. Unless noted, calls follow the shape of the dose curve; as a rule, active = well fitted curve in the direction sought with a large enough effect; inconclusive = small, poorly fitted or top-dose-only effect, or another doubt; inactive = no such curve, though single readings can be large; an effect the other way counts as inactive or inconclusive.
SMILES,HCV inh,Pf growth 48h,Sm TGR block,SARS PLP yeast,Pf growth 96h,HCMV antiviral
CC(Oc1ccc(Cl)cc1)C(=O)N/N=C/c1ccsc1 (centres undefined),20%,19%,10%,-4%,-1%,45
COc1ccccc1NC(=O)C(C)OC(=O)CCCOc1ccccc1 (centres undefined),6%[8.37 µM],3%,0%,-15%,4%,8
CSC1=NC(C)(C)C=C(/C=C/c2c(Cl)cccc2Cl)N1,-27%,?,16µM*,-2%,?,20
O=C(CSc1nnc2[nH]c(=O)cc(-c3ccccc3)n12)Nc1ccc(OC(F)(F)F)cc1,nt,nt,2%,nt,nt,22
NNC(=O)c1nn(-c2ccccc2)cc1O,nt,-4%,16%,10µM*,-2%,nt
CCOC(=O)c1c(C)n(CCN2CCN(C)CC2)c2ccc(OC)cc12,?,?,-3%,-2%,3.7µM*,nt
O=C(O)c1ccc(-n2ncc3c2/C(=C/c2cccc([N+](=O)[O-])c2)CC3)cc1,-2%,80%,-23%,-2%,167%,67
CNc1snc(C)c1C(=O)OCC(=O)c1ccc(OC)c(F)c1,?,1%,5%,-6%,-8%,-74*
O=C(NC(Cc1c[nH]c2ccccc12)C(=O)Nc1ccc(F)cc1)c1cccs1 (centres undefined),-9%,?,7%,-1%,?,?
CCc1ccc(CN2CCN(Cc3cc(Br)ccc3O)CC2)cc1,-28%,0.23µM*,0%,-5%,1.2µM*,?
COc1ccc(/C=C/C(=O)C23CC4CC(CC(C4)C2)C3)cc1CN1CCOCC1,?,13µM*,2%,7%,21%,-82*
Cc1ccc(S(=O)(=O)N2C[C@H]3C(=O)C[C@@H](c4ccc(Cl)cc4)N(S(=O)(=O)c4ccccc4C)[C@H]3C[C@H]2c2ccc(Cl)cc2)cc1,nt,nt,nt,nt,nt,-20
Cc1cc(/C=C2/SC(=S)N(c3cccc(Cl)c3)C2=O)c(C)n1-c1cccnc1,2.2µM*,nt,nt,nt,nt,-93*
Cc1ccc(CNC(=O)CCn2cc(-c3ccc(C)cc3)nc2CCN)cc1,-22%,12µM*,-3%,-25%,?,-1
N/C(=N\OC(=O)c1ccc(Cl)cc1Cl)c1cccnc1,?,-36%,0%,-1%,4.7µM*,108
CCOc1ccc(C(=O)Nc2ccccc2CC)cc1[N+](=O)[O-],?,20%,4%,-12%,?,45
O=C(O/N=C(\c1ccccc1)c1ccccn1)c1cccc2ccccc12,-11%,16%,2%,-87%,9.3µM*,-16
CCCOc1ccc(NCC(=O)Nc2ccc(C)cc2C)cc1,2%,-29%,-28%,4%,?,52
CCCCN1CC(COCc2ccccc2)Oc2cccc(N3CCCCC3)c2S1(=O)=O (centres undefined),nt,nt,nt,nt,nt,-13
Cn1cnc2cc(NCc3cccs3)ccc21,16%,52%,?,-3%,10µM*,-6
CS(=O)(=O)n1nc(OC(=O)c2cccs2)cc1N,20%,?,40µM*,3%,-6%,7
Oc1ccc(Br)cc1CN1CCN(c2ccccc2)CC1,8%,1.7µM*,3%,1%,63%,?
Cc1ccccc1CSCCNC(=S)Nc1ccccc1,?,?,13%,-3%,1%[5.75 µM],-83*
CCN1CCN(C(=S)NC(=O)c2cccs2)CC1,10%,?,42%,1%,-24%,?
O=C1NC(=O)C2(CCCc3ccc(N(CCO)CCO)cc32)N1 (centres undefined),nt,nt,nt,nt,nt,3
SMILES,HCV inh,Pf growth 48h,Sm TGR block,SARS PLP yeast,Pf growth 96h,HCMV antiviral
O=C(COc1ccc([N+](=O)[O-])cc1)NCc1ccncc1,-5%,7%,5%,0%,?,-30
CCc1cccc(NC(=O)CN2C(=O)COc3ccc(S(=O)(=O)Nc4ccccc4)cc32)c1,nt,nt,9%,nt,nt,8
CN(C)c1ccc(C=C2C(=O)NC(=S)NC2=O)cc1,?,nt,nt,nt,nt,22
Cc1ccc(C(=O)NCCN2C3=NC[C@@H](Cc4ccccc4)N3C[C@H]2Cc2ccc(O)cc2)cc1Br,-9%,9.3µM*,-16%,1%,?,?
O=[N+]([O-])c1cc(C(F)(F)F)ccc1N1CCCNCC1,-10%,12%,28µM*,0%,?,27
Cc1ccc(C)c(NC(=O)c2nnn(Cc3ccc(F)cc3Cl)c2N)c1,nt,nt,10%,nt,nt,16
O=S(=O)(NC1CC1)c1ccc(S(=O)(=O)N2CCc3ccccc32)cc1,?,-17%,5%,1%,nt,-81*
CCOC(=O)N(C)C[C@H]1OCc2cnnn2CCCC(=O)N([C@H](C)CO)C[C@@H]1C,nt,nt,nt,nt,nt,-10
CCn1c(=O)c(=O)n(CC)c2cc(N3CCCCC3)c(NC(=O)c3ccccc3OC)cc21,nt,nt,9%,nt,nt,15
Cc1cc(C)n(-c2nnc(Nc3ccc(C)c(C)c3)c3ccccc23)n1,nt,nt,-9%,nt,nt,0
CCSc1cc(C)nc2c(-c3ccccc3)cnn12,10µM*,406%,5%,-1%,121%,221
CCCS(=O)(=O)c1nc(S(=O)(=O)c2ccc(C)cc2)c(N2CCOCC2)s1,-3%,12µM*,-3%,4%,-23%,-63*
COC(=O)c1c(C)n(Cc2ccco2)c2ccc(O)cc12,?,19%,?,-7%,nt,2
COc1ccc(OCC(=O)Nc2c(C(=O)N3CCN(C)CC3)oc3ccccc23)cc1,-10%,-9%,-9%,?,9.3µM*,-21
CC(NC(=O)c1ccccc1)C(=O)NNC(=O)c1ccccc1Cl (centres undefined),9%,26%,7%,1%,7%,-63*
Oc1c(C(c2ccc(Cl)cc2)N2CCC3(CC2)OCCO3)sc2nc(-c3ccco3)nn12 (centres undefined),nt,nt,4%,nt,nt,21
Cc1ccc(C(=O)CSc2nc3cc(S(=O)(=O)N4CCOCC4)ccc3o2)cc1,?,-16%,-3%,5%,-6%,-18
Cc1cc(C)cc(NC(=O)c2sc3nc(-c4ccccc4)cn3c2C)c1,nt,nt,-6%,nt,nt,-13
O=C(O)c1ccc(Cl)c(S(=O)(=O)Nc2ccccc2C(=O)Nc2ccc(Cl)cc2)c1,6%,35%,-11%,5%,27%,13
CCc1nnc(SCCSc2nnc(CC)n2N)n1N,-17%,28%,12%,-4%,141%,3
